Assay results published in PubChem BioAssay AID624331 (National Center for Advancing Translational Sciences (NCATS), 2012).
Results filed as inconclusive are left out. A number with no mark means an inactive call. Calls of active or inactive are those of the source. The call rests on the fitted dose curve; in most records, active means well fitted activation curve with a large enough effect; inconclusive means small, poorly fitted or top-dose-only effect; inactive means no such curve, though single readings can be large or run the other way.

Test: qHTS assay for re-activators of p53 using a Luc reporter: Hit Validation with no p53 Expressed; on activity change, positive = activation: 0% is about no effect
Conditions: p53-null cells, luciferase reporter counter-screen; series mostly up to 46.1 µM; activity change, positive = activation: at the top concentration
Source text: The p53 tumor suppressor plays a key role in suppression of tumorigenesis and in human carcinogenesis. It is frequently found inactivated in human cancers, mainly by point mutation. These point mutations are found in a wide variety of human cancers and a majority of them affect the DNA binding domain of the protein. The point mutations either alter native p53 conformation or abolish DNA contact. Additionally, cancer cells with p53 mutations are more resistant to chemo-radiation therapies.
This counter screen was run against the hits identified from the primary screen. It uses a cell line that was not transfected with p53. Compounds that show activity in this counter screen show unspecific activation of the assay system and are excluded from further consideration.
NIH Chemical Genomics Center [NCGC]
NIH Molecular Libraries Probe Production Centers Network [MLPCN]
Assay Provider (PI): Yi Sung, University of Michigan at Ann Arbor
5ul of 1000 cells per well are dispensed in all wells except column 4, into white solid-bottom TC-treated Kalypsys plates. The cells are kept in Opti-MEM and supplemented with 10% FBS and dispensed using a Multidrop (Thermo). Then using the Kalypsys pin-tool, 23nl of compounds are pinned. The compounds are starting concentration at 10mM, with 1:5 dilution, 4 points, and the control compound nocodazole is pinned in column 1 at 25mM, 1:3 dilution, in duplicate, 25mM nocodazole is pinned in column 2. Please note, all concentrations are working concentrations. 5ul of 1pM purified luciferase enzyme is dispensed using the Kalypsys dispenser in column 4. Plates are incubated for 24 hrs at 37 deg C, 5% CO2, and 95% humidity. Then 4ul of the detection reagent Amplite (ABD Bioquest) is added using the Kalypsys dispenser. Plates are incubated for 10 min at ambient room temperature and are then read on the ViewLux (Perkin Elmer) using a clear filter for a luminescent read-out.
Potency means the concentration at half of the fitted maximal effect.

SMILES	activity change, positive = activation [%]	Potency
Cc1ccc(C)c(Oc2cc(NC(=O)CCCn3nc(C)c([N+](=O)[O-])c3C)cc([N+](=O)[O-])c2)c1	-48.2	
Cc1ccnc(NC(=O)/C=C/c2cccs2)c1	-14.7	
COC(=O)CSc1nc2cc(OC)ccc2cc1C#N	-10.9	
OC(COc1ccc2cc(Br)ccc2c1)CN1CCCC1 (stereo not given)	66.1	
O=C(Nc1cnc2ccccc2c1)C1COc2ccccc2O1 (stereo not given)	28.8	
Cc1ccc(C(=O)OC(C)C(=O)Nc2ccc3c(c2)OCO3)c(O)c1 (stereo not given)	-29.5	
CCc1cc2c(=O)c(-c3ccc4c(c3)OCCO4)coc2cc1OS(C)(=O)=O	59.3	
Clc1ccc(OCc2nc(-c3ccncc3)no2)c(Cl)c1	25	
COC(=O)CCC(=O)COc1ccccc1C#N	18.7	
CCCN1C(=O)SC(CC(=O)Nc2ccccc2C)C1=O (stereo not given)	29.6	
CC(C)(C)c1nnc(SCC(=O)c2ccccc2)n(N)c1=O	-1.02	
Cc1ccsc1/C=C(\C#N)C(=O)Nc1c(C)n(C)n(-c2ccccc2)c1=O	-39.4	
Nc1cccc(-c2nc3ccc(C(=O)c4ccccc4)cc3[nH]2)c1	-22.3	
C=CCNC(=S)N/N=C(\C)c1ccccn1	-32.4	
Cc1ccccc1CSc1ncc(C#N)c(N)n1	8.99	
CC(C)c1ccc(C(O)c2nc3ccccc3n2C)cc1 (stereo not given)	-33.7	
C=CCn1c(P(C)(=O)O)nc2ccccc21	36	
COC(=O)c1c(C)[nH]c(C(=O)/C=C/c2ccccc2)c1C	1.34	
C#CCn1c(=NC(=O)c2cccs2)sc2cccc(OCC)c21	-22.2	
Cc1cc(=O)[nH]c(N/N=C/c2ccccn2)n1	66.1	

SMILES	activity change, positive = activation [%]	Potency
COc1ccc2cc(C3(C)NC(=O)N(CC(=O)Nc4c(C)n(C)n(-c5ccccc5)c4=O)C3=O)ccc2c1 (stereo not given)	-34.1	
Cc1ccc2nc(C(F)(F)F)c(C#N)c(N)c2c1	-43.8	
Cc1cc(C(=O)Nc2ccc(Br)cn2)sc1C	-16.7	
C/C(=N/NC(=O)c1ccc2c(c1)OCO2)c1ccc(NC(=O)C(F)(F)F)cc1	-14.6	
NS(=O)(=O)c1ccc(CCNCc2cccnc2)cc1	-31.2	
CCOc1ccc(NC(=O)C(c2ccccn2)N(C(=O)CCl)c2ccc(OC)cc2)cc1 (stereo not given)	0.805	
Fc1cccc(NCc2cn3ccccc3n2)c1	29.4	
COC(=O)CSc1nc2cc3c(cc2cc1C#N)OCO3	-2.65	
COCCn1c(SCC(=O)Nc2ccc(N3CCOCC3)cc2)nc2ccccc21	-13.8	
N#Cc1cccc(N=Cc2c(O)ccc3ccccc23)c1	16.7	
Cc1ccc(NC(=O)c2cc(C)n(-c3ccccc3)c2C)cc1	-27.1	
COc1ccc(C(C)(C)C)cc1NC(=O)Nc1ccc2c(c1)OCO2	29.8	
Cc1ccc(S(=O)(=O)NCCOc2nc(N(C)C)nc(N3CCOCC3)n2)cc1	3.19	
c1ccc2sc(-c3ccc4c(c3)OCO4)nc2c1	-24.1	
CCOCC(=O)Nc1nc2ccc(OCC)cc2s1	16.9	
Cc1ccc(C(=O)N/N=C2\CCc3ccccc32)c(C)c1	-37.4	
Cc1cccc(NC(=O)Nc2ccc(C)cc2Br)c1	6.7	
N#Cc1cnc(Oc2ccc(Cl)cc2)nc1N	31	
Cn1c(C(=O)Nc2ccc3c(c2)OCCO3)cc2sccc21		1160 nM (active)
CN(C)c1ccc(/C=N/N=C/c2ccccc2O)cc1	-28.4	
